From PubChem
HDAC3 inh: blocks human histone deacetylase 3 | inhibition, % at 8.3 µM | O15379 | 320,000 compounds, 0.15% hits | recombinant HDAC3, fluorogenic peptide/trypsin coupled, fluorescence; in the data active = inhibition above about 26%, passing the limit was not always enough; inconclusive = no clear call, values can overlap the other calls
Rce1 inhib: yeast Ras-converting enzyme inhibition. 290,000 compounds, 0.27% hits. AID 2563. yeast membranes, quenched prenylated peptide cleavage fluorescence. calls only;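 active = fall in fluorescence gain of 50% or more versus controls, with final raw signal at or below 3038400; inconclusive = same 50% fall but final raw signal above 3038400; inactive = fall in fluorescence gain under 50%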;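 also: plate controls were neutral control wells for no effect and wells lacking membranes for full effect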
GRK2 aptamer HTS: inhibitors of human GRK2 displacing RNA aptamer; bead flow cytometry, FAM-aptamer displacement from GRK2; inhibition of aptamer binding, % at 10 µM; 330,000 compounds, 0.59% hits; AID 488847;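 active = inhibition of aptamer binding above 40%, roughly 3 SD of noise, on plates passing a quality check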;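 also: median bead fluorescence of bound FAM aptamer so fluorescent compounds give negative values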
Rtt109 HAT inh: blocks Candida albicans Rtt109/Vps75 acetyltransferase activity. Q5AAJ8. inhibition, % at 34.9 µM. AID 540336. purified Rtt109/Vps75, ThioGlo CoA-SH fluorescence, 4 h. 330,000 compounds, 0.16% hits;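 active = inhibition of at least 50% in every replicate; inconclusive = best replicate reaches 50% inhibition but some replicates fall short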
Efflux pump inh: blocks antifungal efflux pumps in multiplex yeast assay; S. cerevisiae Candida pump triplex, Nile Red efflux; inhibition, % at 10 µM; 330,000 compounds, 0.44% hits;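 active = plate passing quality check with inhibition over a set limit, or well fluorescence over plate mean plus 4 SD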;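 also: Nile Red retained in pooled yeast measured as flow cytometry median fluorescence; 0% = buffer negative control and 100% = Enniatin B positive control; higher means more Nile Red kept so more efflux inhibition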
ALR inh: human ALR oxidase inhibition via reduced H2O2 | purified ALR, DTT oxidation, H2O2 HRP-luminol luminescence | inhibition, % (no concentration beside the values) | P55789 | 290,000 compounds, 3.8% hits | AID 485317;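 active = mean replicate inhibition above about 79%, with every replicate also reaching it, limit read from the data; inconclusive = only one of the two criteria met; inactive = mean below limit and not every replicate reaching it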
Target sequence (P55789 whole entry, looked up): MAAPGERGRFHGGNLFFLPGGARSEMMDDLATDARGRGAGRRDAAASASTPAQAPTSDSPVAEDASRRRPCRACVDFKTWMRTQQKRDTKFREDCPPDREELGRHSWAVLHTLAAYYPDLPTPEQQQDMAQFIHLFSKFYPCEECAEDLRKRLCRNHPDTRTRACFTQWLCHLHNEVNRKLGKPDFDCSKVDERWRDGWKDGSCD
* marks the source's active call; other numbers are inactive results; i = inactive; u = inconclusive; x = no result given; + = active, no number. This is a sample that favours compounds with a hit; in the whole collection about 4.5% have one here.

SMILES | HDAC3 inh | Rce1 inhib | GRK2 aptamer HTS | Rtt109 HAT inh | Efflux pump inh | ALR inh
Cc1cc2c(ncn2Cc2ccccc2)c(N)c1C | 3 | i | 0 | 0 | 0 | 93*
CC(=O)CC(=O)Nc1ccn(-c2ccccc2)n1 | 2 | i | 1 | 2 | 0 | 82*
C=CC[C@@H](CC(=O)NCCO)C(=O)N[C@@H](COC(=O)[C@@H](CC=C)Cc1ccc(F)cc1)Cc1c[nH]c2ccccc12 | 26* | x | 3 | 7 | 0 | 10
Cc1[nH]c2ccccc2c1SCC(=O)N1CCN(c2ccccc2)CC1 | 7 | i | 1 | -5 | 0 | 91*
COc1ccccc1P(=O)(c1ccccc1)c1ccc([N+](=O)[O-])cc1 (stereo not drawn) | 11 | i | 0 | -15 | 0 | -18
CCN(CC)C(=O)c1csc(Nc2ccc(C)cc2)n1 | 4 | i | 0 | x | 0 | 87*
C=CC[C@H](CC(=O)N(CCO)Cc1ccccc1)C(=O)N[C@H](COC(=O)[C@@H](CC=C)Cc1ccc(F)cc1)Cc1ccccc1 | 33* | x | 3 | 4 | 0 | -6
N#Cc1c(-c2cccs2)nc(SCC(=O)c2cccs2)[nH]c1=O | 5 | i | 2 | 6 | 0 | 98*
C=CCn1c(SCC(=O)c2cccs2)nnc1-c1cccc(OC)c1 | -6 | i | 5 | 2 | 0 | 93*
COC(=O)C1CSC(C(=O)OC)N1C(=O)Nc1ccccc1 (stereo not drawn) | 0 | i | 0 | -5 | 0 | x
NC(=O)c1cc(N=Nc2c(N)[nH]n(-c3c(Cl)cc(Cl)cc3Cl)c2=O)ccc1Cl | 5 | i | 0 | 12 | 0 | 0
O=C(c1ccccc1)N1CCN(C(=O)c2ccc([N+](=O)[O-])cc2)CC1 | -7 | i | 4 | 10 | 0 | -5
COc1ccc(Cn2nnc3c(=O)[nH]c(C(=O)NCCc4ccc(F)cc4)nc32)cc1OC | 6 | i | 5 | -4 | 0 | 94*
O=C(NCCCCc1ccccc1)c1cccc(NC(=O)C2CC2)c1 | x | x | x | 5 | x | x
COc1ccc(-c2nc(=S)[nH][nH]2)cc1 | -1 | i | 0 | 2 | 0 | 99*
Cc1ccc(SCc2cc(=O)c3c(=O)n(-c4ccccc4)[nH]c3[nH]2)cc1 | 7 | i | 0 | 23 | 0 | 94*
c1ccc2c(c1)Nc1ccncc1S2 | -2 | i | 3 | -4 | 0 | 96*
Oc1[nH]c2ccccc2c1C1=NCCCCC1 | -3 | i | 0 | -2 | 0 | 93*
c1ccc(Nc2nnc(SCc3cccc4ccccc34)s2)cc1 | -3 | i | 0 | -5 | 0 | -12
COc1ccc(C(=O)Oc2ccc(/C=N/NC(=O)Cc3ccc([N+](=O)[O-])cc3)cc2)cc1 | -7 | i | 85* | 13 | 0 | -2
COc1ccc(N2CCN(C(CNC(=O)C(=O)NCc3cccnc3)c3ccco3)CC2)cc1 (stereo not drawn) | 2 | i | 2 | 1 | 0 | 72
O=S(=O)(Nc1ccc(N2CCCCC2)cc1)c1ccc(F)c(F)c1 | -4 | i | 3 | -2 | 0 | 99*
COc1ccc2c(/C=N/Nc3ccc(C(=O)O)cc3)c[nH]c2c1 | 2 | i | 2 | -11 | 0 | 88*
COCCCNC(=S)Nc1ccc2nc(N3CCOCC3)cc(C)c2c1 | -9 | i | 0 | -3 | 0 | 69
O=C(O)CCC(=O)c1ccc2c(c1)OCCO2 | 2 | i | 0 | -4 | 0 | 39
SMILES | HDAC3 inh | Rce1 inhib | GRK2 aptamer HTS | Rtt109 HAT inh | Efflux pump inh | ALR inh
COC(=O)c1ccc(C)c(NC(=O)CSc2sc3c(O)cc(=O)[nH]c3c2C#N)c1 | 2 | i | 14 | -10 | -1 | u
COc1cccc(NC(=O)CSc2nn3c(=O)c(C)nnc3s2)c1 | -8 | i | 4 | -23 | 0 | 99*
Cc1ccc(CNC(=S)Nc2ccc(C)c([N+](=O)[O-])c2)cc1 | 4 | i | 50* | -8 | 0 | -4
Cc1ccccc1-c1nc(CN2CCCC(C(=O)NCCCN3CCOCC3)C2)c(C)o1 (stereo not drawn) | -2 | i | 0 | -10 | 0 | -14
COc1ccc(NC(=O)N(C)C[C@H]2Oc3c(NC(=O)c4nc5ccccc5s4)cccc3C(=O)N([C@@H](C)CO)C[C@H]2C)cc1 | 7 | x | 2 | -3 | 0 | 0
Cc1ccc2nc(SCC(=O)Nc3ccc(F)c([N+](=O)[O-])c3)[nH]c2c1 | 7 | i | 0 | 2 | 0 | x
CN1Cc2cc(C(=O)c3ccccc3O)cnc2NC1=O | -4 | i | 0 | -9 | 0 | 87*
